Assay results: ChEMBL document CHEMBL4513216, “Probing the Open Global Health Chemical Diversity Library for Multistage-Active Starting Points for Next-Generation Antimalarials” (ACS Infect Dis, 2020)
The whole screen tested about 69,000 compounds, of which about 8,600 (12%) showed an effect of 50% or more. Many of the other results were omitted from the sample, so strong results are more common in it than they were.

tested on: Plasmodium berghei; experiment: Screen against P. berghei liver stage (PbLuc), transformed with Luciferase, at 10uM; type: functional, HepG2; details: tested at 10 uM

First: O=C(c1cc2ccccc2[nH]1)N1CCC(Nc2cccnn2)CC1
Second: CC(O)CN1CCN(C(=O)c2cc3ccccc3[nH]c2=O)CC1 (stereo unspecified)
The INHIBITION of the first is higher: 31.2% for the first, 16.6% for the second.

Compared with `Cc1nnc2n1CCN(C(=O)c1ccc(Cn3cccc3)cc1)C2`, `CNc1cc2c(nn1)CCN(C(=O)c1ccccc1-n1cccn1)C2` is higher in INHIBITION: -18.52% for the first, 36.8% for the second.

Going from `CN1CCN(C(=O)c2ccc3c(c2)nc(N2CCOCC2)n3C)CC1=O` to `CN1CC(C(=O)NC2(c3cccc(F)c3)CCOCC2)CC1=O` (stereo unspecified), the INHIBITION falls from -18.9% to -36%.

First: Cc1nc(C(=O)N2CCCC2c2c(C)nn(C)c2Cl)ccc1C#N (stereo unspecified)
Second: COCc1nc(C(=O)N2CCCC(n3ccnc3C(C)C)C2)cs1 (stereo unspecified)
The INHIBITION of the first is lower: 0.914% for the first, 19.5% for the second.

Going from `NC(=O)NCC(=O)N1C[C@@H]2CC[C@H]1CN(C1Cc3ccccc3C1)C2` to `O=C([C@H]1CCCO1)N1CC[C@@H](O)[C@@H]1Cc1ccccc1`, the INHIBITION rises from 21% to 21.1%.

First: CCCC(=O)N1CCCC1(C)c1nc(C)no1 (stereo unspecified)
Second: Cc1noc2ncc(C(=O)NCC3CCCOC3)cc12 (stereo unspecified)
The INHIBITION of the first is higher: -3.97% for the first, -6.45% for the second.

First: COc1cc(OC)c(C2Nc3cc(Cl)ccc3C3=NCCN32)cc1OC (stereo unspecified)
Second: COc1cc(C2Nc3cc(Cl)ccc3C3=NCCN32)cc(OC)c1OC (stereo unspecified)
The INHIBITION of the first is higher: 73.9% for the first, 38.8% for the second.

Going from `COc1cc(C2Nc3cc(Cl)ccc3C3=NCCN32)ccc1O` (stereo unspecified) to `COc1ccc(C2Nc3cc(Cl)ccc3C3=NCCN32)cc1O` (stereo unspecified), the INHIBITION rises from -43% to 28%.

First: Oc1ccc(C2Nc3ccccc3C3=NCCCN32)cc1 (stereo unspecified)
Second: COc1ccc(C2Nc3ccccc3C3=NCCCN32)cc1OC (stereo unspecified)
The INHIBITION of the first is lower: 36.4% for the first, 54% for the second.

Compared with `COc1ccc(C2Nc3cc(Cl)ccc3C3=NCCN32)cc1OC` (stereo unspecified), `COc1ccc(C2Nc3cc(Cl)ccc3C3=NCCN32)cc1CO` (stereo unspecified) is lower in INHIBITION: 72.8% for the first, 46% for the second.

Compared with `CN(C)c1ncc(C2Nc3ccccc3C3=NCCCN32)cn1` (stereo unspecified), `CN1CCCC(CCC(=O)NCCCn2ncc3ccccc32)C1` (stereo unspecified) is higher in INHIBITION: 9.93% for the first, 17% for the second.

First: CN1CCCCC(C2CCN(S(=O)(=O)c3cn(C)cn3)CC2)C1=O (stereo unspecified)
Second: CN1CCC2(CCCN(S(=O)(=O)c3ccc(-c4cnco4)s3)C2)C1 (stereo unspecified)
The INHIBITION of the first is lower: -23.4% for the first, 37.3% for the second.

First: CCNC(=O)[C@@H]1C[C@@H](NC(=O)CSC)CN1Cc1ccncc1
Second: CC(NC(=O)NCCCn1cccn1)c1ccncc1 (stereo unspecified)
The INHIBITION of the first is lower: 29.6% for the first, 36.3% for the second.

Compared with `OC(CNCCn1cccn1)c1cccc(F)c1` (stereo unspecified), `Cc1ncccc1C(=O)NC1(c2cccc(F)c2)CCOCC1` is higher in INHIBITION: -15.5% for the first, 76.2% for the second.

Compared with `Cc1ccnc(OC[C@]23COC[C@H]2CN(C(=O)c2ncccn2)C3)n1`, `O=C(CCc1cc(Cl)no1)N1CCC(c2cc3ncccc3cn2)CC1` is higher in INHIBITION: 18.4% for the first, 23.2% for the second.

First: O=C(NC1(c2cccc(F)c2)CCOCC1)c1ccoc1
Second: O=C(NC1(c2cccc(F)c2)CCOCC1)c1cc[nH]n1
The INHIBITION of the first is higher: 18.5% for the first, 13.5% for the second.

Going from `CN(C)c1cc(C(=O)NC2(c3cccc(F)c3)CCOCC2)ccn1` to `COc1ncccc1C(=O)NC1(c2cccc(F)c2)CCOCC1`, the INHIBITION rises from 27.5% to 65.3%.

Compared with `O=C(NC1(c2cccc(F)c2)CCOCC1)c1ccccn1`, `Cc1cc(C(=O)NC2(c3cccc(F)c3)CCOCC2)no1` is lower in INHIBITION: 26.8% for the first, 20.6% for the second.

Compared with `CC(C)c1ocnc1C(=O)NC1(c2cccc(F)c2)CCOCC1`, `Cc1occc1CNC(=O)N1CCC(Cc2cnn(C)c2)C1` (stereo unspecified) is lower in INHIBITION: 60.3% for the first, -24.15% for the second.

Compared with `CCC(CC)C(=O)N1CCCc2c(cnn2C)C1`, `Cc1cc(C(=O)N2CCc3ncnc(-c4cnn(C)c4)c3CC2)no1` is lower in INHIBITION: 31.9% for the first, 0.618% for the second.

Compared with `CCOc1ccccc1-n1c(-c2cn(CC)nc2C)n[nH]c1=O`, `COc1ccccc1C(C)Nc1ncc(C(N)=O)cc1Cl` (stereo unspecified) is lower in INHIBITION: 18% for the first, -7.25% for the second.

First: CC(=O)Nc1cc(C(C)(C)C)sc1C#N
Second: Cc1cc(C(=O)N2C[C@@H](C(=O)O)[C@H](C(C)C)C2)cs1
The INHIBITION of the first is lower: -52.4% for the first, 46.1% for the second.

Going from `Cc1cncc(C(=O)N2C[C@@H](C(=O)O)[C@H](C(C)C)C2)c1` to `CC(C)[C@@H]1CN(C(=O)c2ccsc2)C[C@H]1C(=O)O`, the INHIBITION falls from 72.2% to 30.9%.

Compared with `COC(=O)c1cc2n(n1)CCN(C(=O)c1csc(CN(C)C)n1)C2`, `COc1ccc(S(=O)(=O)N2Cc3c(CN(C)C)nn(C)c3C2)cc1` is lower in INHIBITION: -4.96% for the first, -6.23% for the second.

Going from `COC(=O)Cn1c(=O)[nH]c2cn(-c3cccc(Cl)c3)c(=O)n21` to `COCCOCC(=O)N1C[C@@H]2CC[C@H](Oc3ccccc3Cl)[C@@H]2C1`, the INHIBITION rises from 33.7% to 40%.

Compared with `COc1cc(C)c(C(C)Nc2ncc(C(N)=O)cc2Cl)cc1OC` (stereo unspecified), `Cc1nn(C)cc1C(C)Nc1ncc(C(N)=O)cc1Cl` (stereo unspecified) is higher in INHIBITION: -37.7% for the first, 71.1% for the second.

Going from `N#CC1(NC(=O)c2cc(Cl)c3c(c2)OCCCO3)CCC1` to `c1cnc2ccc(C[C@@H]3CC[C@H](CN4CCCOCC4)O3)cc2c1`, the INHIBITION rises from -14.2% to 23.5%.

First: Cc1ccc(S(=O)(=O)N2Cc3c(CN(C)C)nn(C)c3C2)cc1
Second: CCc1ccc(S(=O)(=O)N2Cc3c(CN(C)C)nn(C)c3C2)cc1
The INHIBITION of the first is lower: 0.542% for the first, 72% for the second.
